Experimental data as given in PubChem BioAssay AID1159580 (chemical genetic matrix, 2015).
About 2,000 (36%) of roughly 5,500 compounds were called active. Roughly 18% stayed inconclusive and do not appear here. Cut-off read from the data, not from the text of the source: active = normalized growth mostly below about 0.91 (no sharp cut-off); inconclusive = no clear call, values can overlap the other calls; inactive = mostly above about 0.92. The list shows a part of the results.

Experiment: chemical genetic growth profiling, strain panel (AID 1159580);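 note: tested at 20 µM; growth read once vehicle control cultures reached saturation at 30 °C; 1 = growth at the plate median or of vehicle wells; lower values mean less growth of the strain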
Conditions: growth OD

Measured: normalized growth

CCOC(=O)N=Nc1c(O)[nH]c2ccc(F)cc12
inactive: S. cerevisiae deletion strains, locus YAL013W, strain DEP1, hits give low values 1.01 | S. cerevisiae deletion strains, locus YBR229C, strain ROT2, hits give low values 1.01 | S. cerevisiae deletion strains, locus YDL101C, strain DUN1, hits give low values 1.01 | S. cerevisiae deletion strains, locus YDR150W, strain NUM1, hits give low values 1 | S. cerevisiae deletion strains, locus YEL061C, strain CIN8, hits give low values 1.02 | S. cerevisiae deletion strains, locus YGR078C, strain PAC10, hits give low values 1 | S. cerevisiae deletion strains, locus YGR229C, strain SMI1, hits give low values 1 | S. cerevisiae deletion strains, locus YHR030C, strain SLT2, hits give low values 1.06 | S. cerevisiae deletion strains, locus YHR087W, strain rtc3, hits give low values 1.03 | S. cerevisiae deletion strains, locus YJR043C, strain POL32, hits give low values 1 | S. cerevisiae deletion strains, locus YJR075W, strain HOC1, hits give low values 1.02 | S. cerevisiae deletion strains, locus YKL190W, strain CNB1, hits give low values 1.01 | S. cerevisiae deletion strains, locus YLR039C, strain RIC1, hits give low values 1.02 | S. cerevisiae deletion strains, locus YLR058C, strain SHM2 (second series), hits give low values 0.997 | S. cerevisiae deletion strains, locus YLR085C, strain ARP6, hits give low values 1.01 | S. cerevisiae deletion strains, locus YLR262C, strain YPT6, hits give low values 1.01 | S. cerevisiae deletion strains, locus YML094W, strain GIM5, hits give low values 1.05 | S. cerevisiae deletion strains, locus YMR219W, strain ESC1, hits give low values 0.999 | S. cerevisiae deletion strains, locus YMR263W, strain SAP30, hits give low values 0.976 | S. cerevisiae deletion strains, locus YMR307W, strain GAS1, hits give low values 0.933 | S. cerevisiae deletion strains, locus YNL128W, strain TEP1, hits give low values 1.02 | S. cerevisiae deletion strains, locus YNL153C, strain GIM3, hits give low values 1 | S. cerevisiae deletion strains, locus YNL298W, strain CLA4 (second series), hits give low values 0.998 | S. cerevisiae deletion strains, locus YNL322C, strain KRE1, hits give low values 1.02 | S. cerevisiae deletion strains, locus YNR030W, strain Alg12, hits give low values 1.01 | S. cerevisiae deletion strains, locus YOL006C, strain TOP1, hits give low values 1.03 | S. cerevisiae deletion strains, locus YPL055C, strain LGE1, hits give low values 1.04 | S. cerevisiae deletion strains, locus YPL241C, strain CIN2, hits give low values 0.889 | S. cerevisiae deletion strains, locus YPR135W, strain CTF4, hits give low values 1.08 | S. cerevisiae strains, strain wild type, hits give low values 1
